Laboratory results taken from PubChem BioAssay (NCI).
About 83,000 compounds went through this panel and 20% of them were active in at least one assay; those are over-represented in the sample as a whole.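 Cells were grown in 96-well plates and exposed to the test compound at a single concentration for 48 hours; results are reported as percent growth, with values below 10 considered active.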 Unmarked numbers belong to inactive results. The source made the active and inactive calls.

Test system: NCI-H522 lung
Assay: NCI-60 one-dose screen, 48 h (100 = growth as untreated, 0 = no growth, -100 = all killed)
Conditions: 10 µM
Method: Growth inhibition of the NCI-H522 human Non-Small Cell Lung tumor cell line is measured as a screen for anti-cancer activity. Cells are grown in 96 well plates and exposed to the test compound for 48 hours. Compounds are tested at a single concentration, which is 10^-5 M for most compounds. The reported endpoint is percent growth (GI% or GIPRCNT), where numbers from 0 - 100% represent growth inhibition, and numbers from -100% - 0 represent cell death. For example, a value of 40 represents 60% growth inhibition. A value of 0 means no net growth occurred over the course of the experiment. A value of -40 indicates 40% of cells at the beginning of the experiment died by the end of the experiment. A value of -100 means all cells are dead at the end of the experiment.
NCI-60 Human Tumor Cell Lines Screen was performed using the standard one-dose NCI protocol, which is described in more detail at https://dtp.cancer.gov/discovery_development/nci-60/default.htm.
Compounds with GIPRCNT values below 10 were considered active. Activity score was based on GIPRCNT using the following formula: […]
Score is 0 for GIPRCNT values of 100 or above, 50 for GIPRCNT values of 0, and 100 for GIPRCNT values of -100.

Compound	growth
Cc1nc2cc(Nc3nc(NCCN)nc(Nc4ccc(F)cc4)n3)ccc2n1Cc1ccccc1	85.9%
NS(=O)(=O)c1ccc(C(=O)N/N=C(\CS(=O)(=O)c2ccccc2)c2cc3cc(Br)ccc3o2)cc1	80.2%
COc1ccc(/C=C2\CN(Cc3cn(CCCNc4ccnc5cc(Cl)ccc45)nn3)C/C(=C\c3ccc(OC)cc3)C2=O)cc1	87.9%
COc1cc(C2=NN(c3ccc(S(N)(=O)=O)cc3)C(c3ccc(Cl)cc3)C2)cc(OC)c1OC (stereo not given)	44.9%
O=C1c2cc(S(=O)(=O)O)ccc2C(=O)c2c1cccc2[N+](=O)[O-]	96.6%
COc1ccc(-c2nc3sccn3c2/C=C/C(=O)c2cc(OC)c(OC)c(OC)c2)cc1OC	15.3%
CCOc1ccc(/C=N\N2CCCCCC2)cc1OCC	97.8%
Cc1cc(C)c(S(=O)O)c(C)c1	101%
Cn1c2ccc(Cl)cc2c2nn(C(=O)c3ccccc3)c(=O)nc21	101%
O=C(c1ccc2ncc(-c3nc(NC4CC4)ncc3F)n2c1)N1CCOCC1	72.6%
COc1c(O)c2c3c(c1OC)-c1ccccc1CC3N(S(=O)(=O)c1ccc(C)cc1)CC2 (stereo not given)	19.9%
COc1ccc(Nc2[nH]n(C3=Nc4ccccc4Sc4ccccc43)c(=O)c2C#N)cc1	29.6%
CCCCCCCC/C=C\CCCCCCCCOc1cccc(CC(=O)NCC[N+]2(C)CCCC2)c1	68.6%
COc1ccc(/C=C2\Oc3cc(C)c(Cl)cc3C2=O)cc1OC	82.7%
Cn1c2c(cc(S(=O)(=O)c3ccccc3)c1=O)CCc1c-2cnn1-c1cccc(Cl)c1	-81.2% (active)
Cn1cc(C(=O)NCCC(=N)N)cc1NC(=O)CN=C(N)N	87.5%
CCCCCCCCCCCCCCNc1nc(CO)ncc1-c1ccc(C(F)(F)F)cc1	90.6%
CC1(C)N=C(N)N=C(N)N1c1cccc(/C=C/C=C/c2cccc([N+](=O)[O-])c2)c1	27.6%
Nc1cc(Br)c(-c2nnc(CCC(=O)c3nc4ccccc4[nH]3)o2)c(Br)c1	24.6%
O=C1Nc2ccc(Cl)cc2/C1=N/N=C(c1ccccc1)c1ccccc1	83.4%

Compound	growth
O=c1c2cc(F)ccc2oc2c(NCCNCCO)nc3ccccc3c12	39.8%
CCCCCCCC/C=C\CCCCCCCCOc1cccc(CC(=O)NCC[N+]2(C)CCOCC2)c1	77%
O=C(N/N=C/c1ccc(OC(F)F)c(OC2CCCC2)c1)c1cnn2c1NC(c1ccccc1)C2 (stereo not given)	78.8%
N#CC1=C(N)Oc2cc(N)ccc2C1c1ccc(F)cc1 (stereo not given)	54.1%
COc1ccc(NC(=O)COc2ccccc2)c(C(N)=O)c1	6.28% (active)
COc1cccc(C2C3=C(COC3=O)N(CCO)c3cc4c(cc32)OCO4)c1 (stereo not given)	-39.4% (active)
O=C1C=CC(=O)N1CCCCCCCCCCN1C(=O)C=CC1=O	-60.7% (active)
O=C(Nc1ccc(F)cc1)c1ccc(C(=O)Nc2ccc(F)cc2)cc1	111%
CCOC(=O)c1[nH]c2cc(Cl)ccc2c1[C@@H](C(=O)NC(C)(C)C)N(CC)C(=O)CCCCC#Cc1cccc2c1CN(C1CCC(=O)NC1=O)C2=O (stereo not given in full)	44.2%
COC(=O)[C@@]12CC[C@@H](C)[C@]3(C[C@@H](c4ccoc4)OC3=O)[C@H]1CC[C@@H]1O[C@@]12C	84.9%
CCCCC1COc2cccc3c(SCC(=O)N(C)c4cccc5ccccc45)cc[n+]1c23 (stereo not given)	83.5%
COc1ccc2c(c1)c(=O)oc1c(C)c(OCC(C)=O)ccc12	89.7%
Cc1nc(NN)c([N+](=O)[O-])c(NN)n1	108%
COc1ccc(Cn2c(Br)c3c(c2-c2cc(OC)c(OC)c(OC)c2)CCc2sc(N)nc2-3)cc1	-11.4% (active)
C=C[C@H]1C[C@@H]2C[C@@H]3[C@H]4C/C=C\C(=O)NCCCC5NC(=O)C(=C(O)/C=C/[C@@H]4CC(=O)[C@H]3[C@@H]2[C@H]1C)C5=O (stereo not given in full)	46.4%
Cc1nc(NC(=O)COc2cccc(/C=C3\COc4ccccc4C3=O)c2)sc1C	-49.6% (active)
O=C1CCC(N2Cc3c(C#CCCCNC(=O)c4cc5c(o4)C(=O)c4ccccc4C5=O)cccc3C2=O)C(=O)N1 (stereo not given)	-61.2% (active)
Cc1ccc(S(=O)(=O)N2CCc3ccc(O)c4c3C2Cc2cc(Cl)ccc2-4)cc1 (stereo not given)	18.4%
CCOc1ccc(-c2cnnn2-c2nonc2-n2cccc2)cc1	-55.9% (active)
COC(=O)c1cc(-c2ccc(C)cc2)n(C(=O)CSc2nc3sc(C(N)=O)c(C)c3c(=O)n2Cc2ccccc2)n1	95%
